Bioassay records as filed in PubChem.
E-sel TNF inh – E-selectin induction blockers in HUVEC – imaging, immunofluorescence, high content, primary screen; HUVEC TNFa-induced E-selectin immunofluorescence; 0.71% of 120,000 active; inhibition, % at 2 µM;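 active means inhibition above the batch mean plus 3 SD, and confirmed as a hit on visual image review, cut at about 43% in these data; inconclusive means passes the inhibition cutoff but fails visual image review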
VCAM1 TNFa inh – inhibitors of TNFa-induced VCAM1 expression, primary screen, imaging, HUVEC, TNFa stimulus, immunofluorescence | HUVEC TNFa-induced VCAM-1 immunofluorescence, high-content imaging | inhibition, % at 2 µM | AID 802, 2007 | 0.48% of 95,000 active;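 active means inhibition above the batch mean plus 3 SD, with images confirmed as a hit by eye, cut at about 37% in these data; inconclusive means inhibition above that limit but hit not confirmed in images; inactive means inhibition not above that limit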
TNFa cytotox – cytotoxicity in TNFa-stimulated HUVEC, primary screen, cytotoxicity control for VCAM1 expression modulator project, imaging, Hoechst nuclei count; HUVEC TNFalpha-stimulated, Hoechst cell count; cell count reduction, % at 2 µM; 0.17% of 93,000 active; AID 848, 2007;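 active means cell count reduction exceeding the screen mean by over 5 SD, scaled to untreated wells per plate, cut at about 78% in these data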;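 further: cells counted after 24 h of TNF alpha exposure following the 1 h pretreatment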
F-actin modifier – modifiers of F-actin cytoskeleton organization, primary screen, imaging, HUVEC, phalloidin staining, high-content imaging | HUVEC TNFa F-actin phalloidin imaging | inhibition, % at 2 µM | 0.18% of 91,000 active | AID 836, 2007;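 active means inhibition above the batch mean plus 3 SD and confirmed as a hit by visual image inspection, cut at about 30% in these data, passing the limit was not always enough; inconclusive means above the inhibition threshold but rejected on visual inspection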
Of the large screens only hits and unclear results are named; the others gave an inactive call. An excerpt weighted towards active compounds, which were near 1.1% of everything screened.

Cc1ccc(S(=O)(=O)/N=S(\C)CC2CC2(Cl)Cl)cc1 (centres undefined)	none (no result: E-sel TNF inh)
CCN(CC)S(=O)(=O)c1ccc2[nH]c(=O)cc(C(=O)Nc3cccc(C(C)=O)c3)c2c1	E-sel TNF inh 68.3 (no result: VCAM1 TNFa inh, TNFa cytotox, F-actin modifier)
O=C(O)c1ccc(N2CC3CC(C2)c2cccc(=O)n2C3)c(NC(=S)Nc2ccc(Br)cc2)c1 (centres undefined)	none (no result: VCAM1 TNFa inh, TNFa cytotox, F-actin modifier)
COCCN(C(=O)CCCC(=O)Nc1ccccn1)C(C(=O)NC1CCCC1)c1ccc(C)cc1 (centres undefined)	none (no result: E-sel TNF inh)
Cc1ccc(/C=c2\sc3n(c2=O)CN(c2cccc(Br)c2)CN=3)o1	E-sel TNF inh 61.7
O=C(C1CCN(S(=O)(=O)c2ccc(F)cc2)CC1)N1CCOCC1	none (no result: E-sel TNF inh)
COC(=O)c1ccccc1NC(=O)CC(NCc1ccccc1)C(=O)O (centres undefined)	none (no result: TNFa cytotox)
CCOc1ccc(-n2c(SCC(=O)Nc3nccs3)nc3c(c2=O)SCC3)cc1	none (no result: VCAM1 TNFa inh, TNFa cytotox, F-actin modifier)
O=C(C1CC1)N1CCc2cc(Br)cc(S(=O)(=O)NCCCN3CCCC3)c21	E-sel TNF inh 66.2 (no result: VCAM1 TNFa inh, TNFa cytotox, F-actin modifier)
O=c1cc(CSc2ccccn2)c2ccccc2[nH]1	none
Cc1cccc(NS(=O)(=O)c2cc(C(=O)N3CCOCC3)ccc2Cl)c1	none (no result: VCAM1 TNFa inh, TNFa cytotox, F-actin modifier)
Cc1cc(Cl)c(S(=O)(=O)NC2CCCC2)cc1OCC(=O)NC1CCCCC1	none
COCCNC(=O)CN(CC1CCCO1)C(=O)CCC(=O)Nc1ccccn1 (centres undefined)	none
CC(C)C(c1nnnn1Cc1ccc2c(c1)OCO2)N1CCN(c2ccccc2)CC1 (centres undefined)	none
Cc1cc(SCc2cc(=O)[nH]c3ccccc23)nc2ccccc12	E-sel TNF inh 64.0
C=CCn1c(SCCOc2ccc(OC)cc2)nnc1C(C)NC(=O)c1ccc(OC)cc1 (centres undefined)	none
O=C(CSc1nnc(COc2ccccc2)o1)N1CCN(c2ccccc2)CC1	none
CCOc1ccc(C)cc1-n1nc2ccccc2n1	E-sel TNF inh 51.2
Cc1ccc(C(=O)OCC(=O)NCc2cccs2)cc1	none (no result: VCAM1 TNFa inh, TNFa cytotox, F-actin modifier)
Cc1cc(C)n(CCN(C)c2nc3nonc3nc2NC2CC2)n1	none (no result: VCAM1 TNFa inh, TNFa cytotox, F-actin modifier)
Cn1c(C(=O)N2CCCC(C(=O)c3ccc(C(F)(F)F)cc3)C2)cc(=O)n(C)c1=O (centres undefined)	none (no result: VCAM1 TNFa inh, TNFa cytotox, F-actin modifier)
CCN(CC)S(=O)(=O)c1cccc(C(=O)Nc2cccc(C)c2)c1	none (no result: F-actin modifier)
CCNc1nc(NCC)n2c(SCc3ccc(F)cc3)nnc2n1	VCAM1 TNFa inh 91.4, TNFa cytotox 87.9
CCC(CO)NC1=CC(=O)CCC1 (centres undefined)	none (no result: VCAM1 TNFa inh, TNFa cytotox, F-actin modifier)
COc1ccc(-n2c(SCC(=O)Nc3ccc4c(c3)OCO4)nc3c(c2=O)SCC3)cc1	none (no result: E-sel TNF inh)
CC(=O)NC1C(Oc2ccccc2C)OC2COC(c3ccco3)OC2C1O (centres undefined)	none (no result: VCAM1 TNFa inh, TNFa cytotox, F-actin modifier)
CCCc1cc(=O)[nH]c(SCCCCN2C(=O)c3ccccc3C2=O)n1	none (no result: VCAM1 TNFa inh, TNFa cytotox, F-actin modifier)
COc1cc(CC(=O)Oc2ccc3c(c2)OCO3)cc(OC)c1OC	E-sel TNF inh 91.4 (no result: VCAM1 TNFa inh, TNFa cytotox, F-actin modifier)
COc1ccc(/C=C/C(=O)c2cc(F)ccc2OC(=O)c2ccccc2)cc1OC	VCAM1 TNFa inh 97.1 (no result: E-sel TNF inh)
CCCSc1nc(C)c(-c2csc(C(C#N)=C3CCCC3)n2)cc1C#N	E-sel TNF inh 61.9
CC(=O)c1cc(CN2CCN(C3CCCCC3)C(CCO)C2)cs1 (centres undefined)	none (no result: VCAM1 TNFa inh, TNFa cytotox, F-actin modifier)
COCCCNC(CC(=O)Nc1ccccc1C(=O)OC)C(=O)O (centres undefined)	E-sel TNF inh 59.8
COc1cccc(C(=O)Nc2cccc(-c3nc4ncccc4o3)c2C)c1	VCAM1 TNFa inh 94.0 (no result: E-sel TNF inh)
Cc1cccc(-c2noc(-c3cc4ccccc4oc3=O)n2)c1	none
Cc1cc(=O)n2nc(-c3ccccc3)sc2c1C#N	E-sel TNF inh 95.2 (no result: VCAM1 TNFa inh, TNFa cytotox, F-actin modifier)
Cc1cc(C(=O)CN2C(=O)NC(c3ccccc3)(c3ccccc3)C2=O)c(C)n1Cc1ccco1	E-sel TNF inh 74.5
Cn1c(CNc2ccccc2O)nc2ccccc21	VCAM1 TNFa inh 59.1, TNFa cytotox 88.6 (no result: E-sel TNF inh)
COCCN1CN(S(=O)(=O)c2ccccc2)c2nc3ccccc3nc21	E-sel TNF inh 63.2 (no result: VCAM1 TNFa inh, TNFa cytotox, F-actin modifier)
Cn1nnc2ccccc2c1=O	none (no result: VCAM1 TNFa inh, TNFa cytotox, F-actin modifier)
COCCNC(=O)C(c1ccc(F)cc1)N(CC1CCCO1)C(=O)CCC(=O)Nc1ccccn1 (centres undefined)	E-sel TNF inh 69.1
CCNc1nc(NCC)n2c(SCc3nc4ccccc4c(=O)[nH]3)nnc2n1	none
CC(NC(=O)COC(=O)Cc1ccsc1)c1ccccc1 (centres undefined)	none (no result: VCAM1 TNFa inh, TNFa cytotox, F-actin modifier)
CCCn1c(SCC(=O)NCc2ccco2)nnc1C(C)C	VCAM1 TNFa inh 83.6, TNFa cytotox 82.2
